Experimental data from ChEMBL document CHEMBL3988442, “University of Dundee, Small-Polar-MMV Screening Library” (2021).
For some assays here: Potency and affinity values are given separately.

Experiments:
Set-up in all cases: scale not given: direction of the effect not stated beside the values
[1] = target: Protein translocase subunit SecA (Escherichia coli (strain K12)) (UniProt P10408); experiment: Assay to Identify E. coli SecA ATPase Inhibitors; assay type: functional; settings: 30 µM
[2] = target: T1, Ubiquitin-activating enzyme e1, putative (Leishmania donovani (strain BPK282A1)) (UniProt E9BSI1); experiment: Leishmania donovani Ubiquitin Activating Enzyme (LdE1); assay type: functional; settings: 30 µM
T1 sequence (whole entry): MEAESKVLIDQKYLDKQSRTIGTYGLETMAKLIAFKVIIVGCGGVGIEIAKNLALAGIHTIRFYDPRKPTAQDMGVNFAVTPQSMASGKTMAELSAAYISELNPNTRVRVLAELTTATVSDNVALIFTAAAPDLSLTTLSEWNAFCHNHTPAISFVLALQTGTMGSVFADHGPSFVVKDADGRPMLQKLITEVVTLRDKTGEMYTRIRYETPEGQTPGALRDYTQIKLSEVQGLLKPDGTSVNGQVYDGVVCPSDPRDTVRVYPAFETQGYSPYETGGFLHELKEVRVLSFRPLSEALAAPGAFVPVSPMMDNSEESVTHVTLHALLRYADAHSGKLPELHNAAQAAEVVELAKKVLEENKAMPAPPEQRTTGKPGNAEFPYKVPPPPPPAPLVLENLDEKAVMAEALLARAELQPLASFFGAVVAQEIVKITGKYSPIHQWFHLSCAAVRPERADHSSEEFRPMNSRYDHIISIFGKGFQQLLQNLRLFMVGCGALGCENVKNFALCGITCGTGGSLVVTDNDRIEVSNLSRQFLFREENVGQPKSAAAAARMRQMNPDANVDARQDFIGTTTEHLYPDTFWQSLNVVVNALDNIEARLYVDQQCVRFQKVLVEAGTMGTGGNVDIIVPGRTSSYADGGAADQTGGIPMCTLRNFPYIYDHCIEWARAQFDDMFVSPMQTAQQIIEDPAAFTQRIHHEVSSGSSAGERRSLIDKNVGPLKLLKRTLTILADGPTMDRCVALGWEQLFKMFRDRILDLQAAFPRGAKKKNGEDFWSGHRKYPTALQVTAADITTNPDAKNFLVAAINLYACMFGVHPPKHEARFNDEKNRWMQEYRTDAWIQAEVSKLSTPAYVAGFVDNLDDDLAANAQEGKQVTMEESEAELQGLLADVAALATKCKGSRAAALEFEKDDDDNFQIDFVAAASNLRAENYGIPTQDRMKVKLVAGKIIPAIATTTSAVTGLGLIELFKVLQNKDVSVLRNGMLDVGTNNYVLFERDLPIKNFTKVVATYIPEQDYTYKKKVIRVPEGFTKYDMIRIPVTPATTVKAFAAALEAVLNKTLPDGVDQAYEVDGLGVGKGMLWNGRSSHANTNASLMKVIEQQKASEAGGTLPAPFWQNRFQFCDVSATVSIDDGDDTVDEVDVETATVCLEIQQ

[3] = target: AMP-activated protein kinase, AMPK (Homo sapiens) (UniProt P54646+O43741+P54619+Q9UGJ0+Q9Y478+Q13131+Q9UGI9); experiment: AMP-dependent Kinase enzyme assay. An in vitro enzyme assay that detects ADP turnover that is directly proportional to AMPK activity. This uses naive AMPK that is activated during the assay with MK-8722; assay type: functional; settings: 30 µM
[4] = target: Sialic acid-binding Ig-like lectin 9 (Homo sapiens) (UniProt Q9Y336); experiment: Hs-Siglec9 ALPHAscreen SOP 20170721; settings: 10 µM
Trypanosoma cruzi = experiment: Trypanosoma cruzi phosphomannomutase and mannose-1-phosphate guanylyltransferase assay; assay type: functional; settings: 10 µM
[5] = target: T2, Arginase-2, mitochondrial (Homo sapiens) (UniProt P78540); experiment: in vitro enzyme assay to detect the production of urea directly proportional to the activity of Arginase II; assay type: functional; settings: 33.3 µM; further: in the data most compounds retested in dose-response had high values
T2 sequence (whole entry): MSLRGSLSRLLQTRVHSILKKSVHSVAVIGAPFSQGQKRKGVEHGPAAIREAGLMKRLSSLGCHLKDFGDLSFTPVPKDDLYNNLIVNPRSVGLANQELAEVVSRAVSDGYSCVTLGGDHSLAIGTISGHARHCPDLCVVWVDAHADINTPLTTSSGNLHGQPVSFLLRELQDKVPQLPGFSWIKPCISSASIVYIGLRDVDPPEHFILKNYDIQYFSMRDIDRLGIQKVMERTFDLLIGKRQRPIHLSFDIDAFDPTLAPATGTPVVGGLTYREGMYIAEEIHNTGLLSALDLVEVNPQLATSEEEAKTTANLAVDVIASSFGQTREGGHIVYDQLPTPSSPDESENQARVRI

[6] = target: T3, Proteasome subunit beta (Trypanosoma cruzi) (UniProt O96673); experiment: Trypanosoma cruzi proteasome chymotrypsin-like activity (TcProtChymo) assay.; further: in the data most compounds retested in dose-response had high values; assay type: functional; settings: 9.37 µM
T3 sequence (whole entry): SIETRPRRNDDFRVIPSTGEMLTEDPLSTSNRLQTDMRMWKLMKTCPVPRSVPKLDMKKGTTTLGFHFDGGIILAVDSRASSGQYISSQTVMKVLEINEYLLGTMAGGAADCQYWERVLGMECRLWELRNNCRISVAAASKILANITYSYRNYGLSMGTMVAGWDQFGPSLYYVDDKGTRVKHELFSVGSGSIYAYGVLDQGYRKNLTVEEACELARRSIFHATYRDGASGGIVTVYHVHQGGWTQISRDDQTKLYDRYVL

Homo sapiens = species on record: Homo sapiens; experiment: To identify inhibition of the IFN signalling (Jak-Stat) pathway via expression of an eGFP reporter gene under the control of an IFN-stimulated response element (ISRE) containing MxA promoter.; assay type: functional; settings: 30 µM
[7] = target: T4, Tyrosyl-tRNA synthetase, putative (Trypanosoma cruzi (strain CL Brener)) (UniProt Q4DSP6); experiment: Trypanosoma cruzi tyrosyl tRNA synthetase (TcYRS) _High Tyrosine SOP; assay type: functional; settings: 30 µM; further: in the data most compounds retested in dose-response had high values
T4 sequence (whole entry): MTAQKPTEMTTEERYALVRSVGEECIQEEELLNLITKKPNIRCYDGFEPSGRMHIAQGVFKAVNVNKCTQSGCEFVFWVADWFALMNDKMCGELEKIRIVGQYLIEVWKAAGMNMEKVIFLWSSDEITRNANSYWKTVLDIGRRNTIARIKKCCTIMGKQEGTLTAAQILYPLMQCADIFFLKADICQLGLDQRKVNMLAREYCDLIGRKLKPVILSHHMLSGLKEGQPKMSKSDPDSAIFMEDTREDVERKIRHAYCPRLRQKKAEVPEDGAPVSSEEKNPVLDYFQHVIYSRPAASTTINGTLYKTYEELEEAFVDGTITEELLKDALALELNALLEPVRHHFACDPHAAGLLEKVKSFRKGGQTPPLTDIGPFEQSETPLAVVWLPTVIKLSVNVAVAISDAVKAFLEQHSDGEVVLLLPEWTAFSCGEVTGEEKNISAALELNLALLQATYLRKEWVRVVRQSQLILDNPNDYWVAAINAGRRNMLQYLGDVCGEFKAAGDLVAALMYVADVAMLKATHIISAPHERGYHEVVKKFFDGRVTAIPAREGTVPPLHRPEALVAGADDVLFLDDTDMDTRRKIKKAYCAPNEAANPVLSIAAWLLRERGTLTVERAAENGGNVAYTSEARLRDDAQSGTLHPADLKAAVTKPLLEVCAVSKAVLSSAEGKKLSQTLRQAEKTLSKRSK

[8] = target: T4, Tyrosyl-tRNA synthetase, putative (Trypanosoma cruzi (strain CL Brener)); experiment: Trypanosoma cruzi tyrosyl tRNA synthetase (TcYRS) SOP; assay type: functional; settings: 30 µM
[9] = target: Chromo domain-containing protein 1 (Saccharomyces cerevisiae (strain ATCC 204508 / S288c) (Baker's yeast)) (UniProt P32657); experiment: ScCHD-1 Enzyme Inhibition Assay; assay type: functional; settings: 30 µM; further: in the data most compounds retested in dose-response had high values
Chain of Chromo domain-containing protein 1 (Saccharomyces cerevisiae (strain ATCC 204508 / S288c) (Baker's yeast)) (P32657 whole entry, the tested form may be a part): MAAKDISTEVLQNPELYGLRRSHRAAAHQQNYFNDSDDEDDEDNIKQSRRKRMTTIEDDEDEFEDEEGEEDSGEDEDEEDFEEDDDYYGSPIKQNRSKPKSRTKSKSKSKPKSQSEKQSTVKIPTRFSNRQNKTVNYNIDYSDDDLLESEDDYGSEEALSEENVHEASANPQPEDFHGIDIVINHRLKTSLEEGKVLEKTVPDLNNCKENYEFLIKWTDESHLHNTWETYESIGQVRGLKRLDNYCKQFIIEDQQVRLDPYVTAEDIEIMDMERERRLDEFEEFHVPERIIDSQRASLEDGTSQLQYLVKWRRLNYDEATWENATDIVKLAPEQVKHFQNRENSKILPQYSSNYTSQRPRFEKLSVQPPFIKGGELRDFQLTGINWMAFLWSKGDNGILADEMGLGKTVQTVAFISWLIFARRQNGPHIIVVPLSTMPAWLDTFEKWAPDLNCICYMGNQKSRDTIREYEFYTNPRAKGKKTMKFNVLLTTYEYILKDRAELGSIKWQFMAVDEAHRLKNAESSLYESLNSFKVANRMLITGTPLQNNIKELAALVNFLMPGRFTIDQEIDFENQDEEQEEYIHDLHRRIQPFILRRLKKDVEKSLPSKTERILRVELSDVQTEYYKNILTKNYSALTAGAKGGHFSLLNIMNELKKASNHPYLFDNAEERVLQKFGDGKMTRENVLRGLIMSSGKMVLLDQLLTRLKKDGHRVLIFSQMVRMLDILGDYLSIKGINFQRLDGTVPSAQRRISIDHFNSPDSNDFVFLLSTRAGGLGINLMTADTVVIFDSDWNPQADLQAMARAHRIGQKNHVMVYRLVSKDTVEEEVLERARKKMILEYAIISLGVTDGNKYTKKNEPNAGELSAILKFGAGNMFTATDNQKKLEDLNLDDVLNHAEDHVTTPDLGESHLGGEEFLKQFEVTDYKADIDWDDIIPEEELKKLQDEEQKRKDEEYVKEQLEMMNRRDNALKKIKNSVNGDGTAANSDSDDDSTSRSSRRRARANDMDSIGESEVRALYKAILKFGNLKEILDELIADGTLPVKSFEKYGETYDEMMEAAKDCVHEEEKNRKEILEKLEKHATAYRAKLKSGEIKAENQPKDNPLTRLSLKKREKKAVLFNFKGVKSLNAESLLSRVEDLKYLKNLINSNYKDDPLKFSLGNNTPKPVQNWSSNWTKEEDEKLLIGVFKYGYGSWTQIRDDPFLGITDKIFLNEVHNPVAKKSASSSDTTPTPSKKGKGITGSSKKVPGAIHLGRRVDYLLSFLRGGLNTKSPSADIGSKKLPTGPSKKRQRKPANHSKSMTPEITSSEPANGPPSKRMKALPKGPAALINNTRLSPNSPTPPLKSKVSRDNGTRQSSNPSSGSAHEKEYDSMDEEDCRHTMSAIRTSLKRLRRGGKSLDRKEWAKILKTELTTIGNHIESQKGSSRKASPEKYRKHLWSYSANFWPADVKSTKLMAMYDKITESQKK

Chain of Sialic acid-binding Ig-like lectin 9 (Homo sapiens) (Q9Y336 whole entry): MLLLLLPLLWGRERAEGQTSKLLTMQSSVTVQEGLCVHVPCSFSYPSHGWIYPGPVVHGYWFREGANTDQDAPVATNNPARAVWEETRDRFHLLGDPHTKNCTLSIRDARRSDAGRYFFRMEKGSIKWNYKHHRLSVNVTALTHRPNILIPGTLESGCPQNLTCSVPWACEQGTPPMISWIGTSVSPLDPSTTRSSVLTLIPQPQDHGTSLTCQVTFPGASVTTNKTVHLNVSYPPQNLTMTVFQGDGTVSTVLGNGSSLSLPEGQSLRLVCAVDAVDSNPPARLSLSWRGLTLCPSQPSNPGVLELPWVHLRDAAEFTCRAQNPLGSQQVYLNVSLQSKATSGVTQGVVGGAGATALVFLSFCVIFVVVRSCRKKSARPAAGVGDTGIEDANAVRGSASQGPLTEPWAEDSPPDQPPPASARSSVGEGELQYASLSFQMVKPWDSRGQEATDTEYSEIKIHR
Chain of Protein translocase subunit SecA (Escherichia coli (strain K12)) (P10408 whole entry): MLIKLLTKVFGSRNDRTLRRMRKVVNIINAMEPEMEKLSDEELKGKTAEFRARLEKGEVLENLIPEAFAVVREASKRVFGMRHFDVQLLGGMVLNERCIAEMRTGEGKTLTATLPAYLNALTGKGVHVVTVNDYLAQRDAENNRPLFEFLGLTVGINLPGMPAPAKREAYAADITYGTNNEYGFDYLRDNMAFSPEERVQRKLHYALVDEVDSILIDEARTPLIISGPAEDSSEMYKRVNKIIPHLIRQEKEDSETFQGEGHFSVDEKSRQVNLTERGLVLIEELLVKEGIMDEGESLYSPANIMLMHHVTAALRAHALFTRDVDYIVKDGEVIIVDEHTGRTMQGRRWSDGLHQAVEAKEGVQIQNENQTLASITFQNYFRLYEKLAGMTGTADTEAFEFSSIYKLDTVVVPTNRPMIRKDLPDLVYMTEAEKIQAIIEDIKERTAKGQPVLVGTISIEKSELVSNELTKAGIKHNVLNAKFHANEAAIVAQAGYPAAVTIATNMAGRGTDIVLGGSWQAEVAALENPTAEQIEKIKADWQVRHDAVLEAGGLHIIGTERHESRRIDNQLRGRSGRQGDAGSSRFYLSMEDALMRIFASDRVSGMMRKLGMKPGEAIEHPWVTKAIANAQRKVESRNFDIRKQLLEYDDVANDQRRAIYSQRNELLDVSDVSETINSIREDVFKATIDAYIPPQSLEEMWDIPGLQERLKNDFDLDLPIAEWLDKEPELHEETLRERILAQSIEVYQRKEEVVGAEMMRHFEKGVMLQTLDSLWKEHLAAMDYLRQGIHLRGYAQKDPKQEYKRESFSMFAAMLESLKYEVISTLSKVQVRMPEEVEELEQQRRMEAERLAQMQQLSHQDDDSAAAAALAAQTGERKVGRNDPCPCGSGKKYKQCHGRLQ

| Structure (SMILES) | Percent Effect [1] [%] | Percent Effect [2] [%] | Percent Effect [3] [%] | Percent Effect [4] [%] | Percent Effect (Trypanosoma cruzi) [%] | Percent Effect [5] [%] | Percent Effect [6] [%] | Percent Effect (Homo sapiens) [%] | Percent Effect [7] [%] | Percent Effect [8] [%] | Percent Effect [9] [%] |
| --- | --- | --- | --- | --- | --- | --- | --- | --- | --- | --- | --- |
| Cn1ccnc1CNC(=O)N(CCCO)C1CCCc2ccccc21 (stereo unspecified) | -2.21 | 5.26 | -1.41 | -4.25 | 2.43 | -3.55 | -3.36 | 8.36 | 2.13 | 10.4 | -9.5 |
| CC(C)(C)c1ncc2c(n1)CN(C(=O)c1ccc(-c3nc[nH]n3)cc1)C2 | -4.17 | 19.2 | -3.06 | 7.66 | 4.37 | 1.2 | 6.76 | -4.4 | 7.29 | 21 | -8.9 |
| CC(C)CNC(=O)NC(=O)CNc1ccccc1SCC(C)C#N (stereo unspecified) | -5.8 | 11 | 6 | 16.8 | 1.37 | 6.82 | 9.41 | 11.3 | 0 | 12.5 | -5.23 |
| Cn1cc(CNCCn2cccn2)c(-c2cccnc2)n1 | -3.75 | 0 | -3.89 | -4.32 | -1.66 | 0.744 | 13.8 | -1.72 | -1.07 | 1.24 | 2.43 |
| CCc1[nH]ncc1C(=O)N1CCCN(Cc2cnn(C(C)C)c2)CC1 | -1.61 | 29.7 | -18.5 | -5.54 | 4.62 | -18 | 18.7 | 24.4 | 3.45 | 13.6 | -9.88 |
| COCCOCc1cccc(NC(=O)N2CCCC2c2ccncc2)c1 (stereo unspecified) | -2.97 | 13 | -3.58 | 1.28 | -4.02 | 1.9 | 5.09 | 16.9 | 6.67 | 7.06 | -20.8 |
| COc1ccc(C2=CCN(C(=O)C3CCCN(C(N)=O)C3)CC2)cc1 (stereo unspecified) | -3.88 | 7.89 | 4.4 | -4.74 | 7.75 | -2.52 | 12.9 | 2.88 | 6.4 | 18.5 | -7.24 |
| CCc1nccn1C1CCCN(C(=O)Cc2n[nH]c3ccccc23)C1 (stereo unspecified) | -3.99 | 3.8 | 8.48 | 8.66 | -4.62 | 3.66 | -0.858 | 1.26 | 2.08 | 15.2 | -2.38 |
| CCNC(=O)c1ccc(N2CCCC(c3nccn3C(C)C)C2)nc1 (stereo unspecified) | -2.94 | 8 | -3.44 | 14.3 | 5.16 | 20.3 | 11.2 | 6.3 | 3.83 | 11.1 | -4.72 |
| Cc1ccc(C(=O)NC(C)CN2CCCC2=O)c(=O)[nH]1 (stereo unspecified) | -6.8 | 5.48 | -5.61 | 0.134 | -2.94 | 0.455 | 12.8 | 18.2 | 1.07 | 2.5 | -0.198 |
| O=C(O)[C@@H]1CN(C(=O)c2cc(C3CC3)n[nH]2)C[C@H]1c1cccc(F)c1 | -3.18 | 16.4 | -3.35 | 7.52 | 2.98 | -7.58 | 14.5 | -4.38 | 3.12 | 21 | -6.55 |
| Cc1cc(C)n(CC2CN(Cc3cccc(C(N)=O)c3)CCO2)n1 (stereo unspecified) | -2.43 | 16.2 | 8.27 | -0.119 | 4.69 | 8.75 | 20.7 | 18.8 | 7.92 | 20.7 | 97.6 |
| COc1ccc(C2=CCN(C(=O)C3CCN(C)C(=O)C3)CC2)cc1 (stereo unspecified) | -3.77 | 15.8 | 2.43 | -4.29 | 9.06 | 1.8 | 7.19 | 6.58 | 7.39 | 16.1 | -5.39 |
| CN(CCO)C(=O)c1coc(CN2CCN(c3ccccc3F)CC2)n1 | -2.04 | 13.3 | -1.48 | 17.7 | -0.0974 | 49.5 | 20.2 | 11.4 | 6.01 | 21 | 97.1 |
| Cn1ccc(C(=O)N2CCC(Cc3cnc4[nH]ccc4c3)CC2)n1 | -2.94 | 6.76 | 13 | 2.89 | -0.395 | 1.16 | 7.64 | 7.58 | 4.3 | 14.3 | -4.7 |
| CC(C)C(=O)N1CCN(Cc2csc(-c3ncccn3)n2)CC1 | -3.04 | 0 | 9.34 | 3.09 | 1.27 | 0 | 11.4 | 2.18 | 4.25 | 10.4 | -1.19 |
